# Positions count from the first letter of the chain named. Over roughly 24,000 sequences, “enrichment r” has its median near 0.99; the highest 2% begin near 3.7. For the sample, the highest values were picked, then their nearest neighbours and some sequences at random.
# T1: UNK ZnF1-3 (human, UniProt Q9C0B0 31-174)
# T1 sequence: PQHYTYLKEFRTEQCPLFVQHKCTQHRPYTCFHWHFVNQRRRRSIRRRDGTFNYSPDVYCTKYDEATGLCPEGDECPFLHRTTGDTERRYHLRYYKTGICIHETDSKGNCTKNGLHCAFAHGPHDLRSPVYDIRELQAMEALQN
# B1: chr2:42509997:42509998:+_ENSG00000143924_ENST00000318522|hu_mus|hu_hu_hu_mus_True|28_48 (ssRNA)
# RNA: GGGAGUUCUACAGUCCGACGAUCUCGCUGAGUCCUCUCCUCAUAAUUAAACAGGACUACCACUGAGGCGAUAAAAUAAACUAUCUCCCCGGUCGGAAGCAGGUAUACAUUAGCUCUACAGUCCUUUCCUCGAUAACCGUAUACCAACAGAGGAUUGAGCAUCA
# B2: chr3:108363203:108363204:-_ENSMUSG00000068732_ENSMUST00000090546|mus_hu|FALSE|FALSE (ssRNA)
# RNA: GGGAGUUCUACAGUCCGACGAUCCCAGGUUUUGAGACGAGGUACUUUCUUGAAGUAGGCACAGGUGCAAACAAAGAGCAAACCAAACACCAGAAUCCCAUCCAAGGAGUACACGUUCGUCAUGGCGGCUGGCCCUGGACCUGGCAACAGAGGAUUGAGCAUCA
# B3: chr2:216981417:216981418:+_ENSG00000079246_ENST00000392132|hu_hu|hu_hu_hu_mus_True|48_58 (ssRNA)
# RNA: GGGAGUUCUACAGUCCGACGAUCCUGAUACUGGUCCUUGCCAGCAAGGGCAUUAUCAGUGCCAUCUGUGCCAUAGAGGACUAAAGCAAUCUCAUCCUUGCUCUCCGAAAAUACCUGUCGUUGGACAAACAUAGUCAUCACUUUCAACAGAGGAUUGAGCAUCA
# B4: 91404753_91404873_2338_CDS_ENSG00000122482_ENST00000337393|human|control|control (ssRNA)
# RNA: GGGAGUUCUACAGUCCGACGAUCAGGUUUUUGGUCAACGCUGCUUUUAAUUGUAACAUUCUUAUGAGGAGAGCUGUUUUGAUUGCACAUGUUUACACCUGAUUGGGCAAUGCUUUUCCGAGCUUUCUGUAUUCUGUGUGGCCGCAACAGAGGAUUGAGCAUCA
# B5: chr2:153593888:153593889:+_ENSMUSG00000027479_ENSMUST00000028981|mus_hu|FALSE|FALSE (ssRNA)
# RNA: GGGAGUUCUACAGUCCGACGAUCAGUAGUGGGUGAGACACAUUUUGCAGAAUCCUGCCAAACAAAGGAACUGAAUAGGCUGUGGGCAAAGCAAAUGAGGGAGAGUUAAGGAAUGAAGUAUUUUAAAUAUUAAUAAUUAAUUCACAACAGAGGAUUGAGCAUCA
# B6: chr2:153593888:153593889:+_ENSMUSG00000027479_ENSMUST00000028981|mus_mus|FALSE|FALSE (ssRNA)
# RNA: GGGAGUUCUACAGUCCGACGAUCCUCAGUAGUGGGUAACACAUUUUGCAGAGUUCGCCAAACAAAGGAAUUGAAUAGGCUAUGGGUAAAGCAAUUGAGGGAGAAUUAAGGAAUGAAGUAUUUUAAAUAUUAAUAUUUCAGUCACAACAGAGGAUUGAGCAUCA
# B7: 77768493_77775406_9844_CDS_ENSG00000091656_ENST00000521891|human|control|control (ssRNA)
# RNA: GGGAGUUCUACAGUCCGACGAUCACUGCUGAGAGACAGGGCAGGAGACGAAGUAGCUGAAGUAGGAAACCCAAGCAUGCCUGCACCGGGAGGUGUUAAAGUGUUUGAAUUUUGUGGAAAUCCCGGCAAGGAGGAUGGACCGUUCAACAGAGGAUUGAGCAUCA
# B8: chr6:39351226:39351227:-_ENSMUSG00000029922_ENSMUST00000031985|mus_hu|FALSE|FALSE (ssRNA)
# RNA: GGGAGUUCUACAGUCCGACGAUCGACAAAGUUAGAUGUGAUCCGGCAUUCUGGGCAGGACUUUAUGAUCUUGCUCUCAAAUUGCUUAGCACUCCUCCACUUGCGAAUGCACUUGAGACAGUAGGUGUGGUUGCAGUUGGAGAGCAACAGAGGAUUGAGCAUCA
# B9: chr3:54535082:54535083:-_ENSMUSG00000027752_ENSMUST00000029316|mus_mus|FALSE|FALSE (ssRNA)
# RNA: GGGAGUUCUACAGUCCGACGAUCGCAGGCAUCCAAAAUGUUCCCAUCGUAGUCUAGACAAAUGAGGUCACAGUAUAGAACCCAAGCAAGCUUGCCUGGAGAAAUGCAUAAAUCCUCUUUCUUAAUCACCUGUGAGUUGUCAACCAACAGAGGAUUGAGCAUCA
# B10: chr4:144447494:144447495:+_ENSG00000153147_ENST00000283131|hu_hu|motif|central (ssRNA)
# RNA: GGGAGUUCUACAGUCCGACGAUCCCAGUUGUGUAAUGUAGACUUAGGAACCAAAACCAUAUGAGGCCCAGGAAUGUUUCGGUAAUGUUUCAUGUACCCAAGAAGAGAAAUUGUUUGAAGAGUCUUUCCUAGGCCCAUUUCAUCCAACAGAGGAUUGAGCAUCA
# B11: chr7:116176368:116176369:+_ENSMUSG00000031028_ENSMUST00000033341|mus_hu|FALSE|FALSE (ssRNA)
# RNA: GGGAGUUCUACAGUCCGACGAUCAGACACACACAUACACAGACGGACACAGAGCACCUUGGAGCCAGAAGGAAAGGAAAGCUAGACUUGGAGAAGAGUUGGGGAAGUGAACUUCACCACUCUGCAGAAUUGUUCUGGGGCAGACAACAGAGGAUUGAGCAUCA
# B12: chr4:124323795:124323796:+_ENSG00000164056_ENST00000339241|hu_hu|FALSE|FALSE (ssRNA)
# RNA: GGGAGUUCUACAGUCCGACGAUCCCAUGAGUUAGACCUUGGCAACAGGGGAAGAGAAGGUGGGAAACAGGGAAAAAUUCUAAAGAAAACAAAAACAAAAACAAAAACAAAAAACAGCCACAACUUGAAAGCUAAAAGUUCAGGCAACAGAGGAUUGAGCAUCA
# B13: chr15:103023242:103023243:-_ENSMUSG00000009575_ENSMUST00000118152|mus_hu|FALSE|FALSE (ssRNA)
# RNA: GGGAGUUCUACAGUCCGACGAUCAACAUCUGAACUAGCAGCUUUGAUGAGGGGUGGGGGGCAGAAAAUUUGCCGAGUCACUAAGUAGUUCCAGUCUUGGAGACAGCUCAGUGAGGACCAAAGCCUGUGUGUCAGGCUUAAACUCAACAGAGGAUUGAGCAUCA
# B14: chr4:99801976:99801977:-_ENSG00000151247_ENST00000280892|hu_hu|motif|central (ssRNA)
# RNA: GGGAGUUCUACAGUCCGACGAUCAACACAUUUAUGGAUUCUGGGGAUGUGUACUGUAAUUCUUUGAUUGGGAUAGUGGAAACUCGGGCCAAAAAAAAAAAAAAAAAUGAACACAGAAGUACAAGACAAAGGCGAAUGAGACUUCAACAGAGGAUUGAGCAUCA
# B15: chr4:124323795:124323796:+_ENSG00000164056_ENST00000339241|hu_hu|motif|central (ssRNA)
# RNA: B12 RNA with U80G, A81G
# B16: chr11:75578338:75578339:+_ENSMUSG00000020849_ENSMUST00000067664|perfect_dup|motif|central (ssRNA)
# RNA: GGGAGUUCUACAGUCCGACGAUCAAAGGGGAGGGGAGAAAAAAAAAAAAGAAAAAGAAAGAAAAACAACAGGGCAGGAACCGGAAUUCUGAGACCAAAUGUGAAAGUCAAAUUUGGUGGUUCUCAGUGACAAUGGGGAACUUCCAACAGAGGAUUGAGCAUCA
# B17: 18505133_18505253_973_CDS_ENSG00000101310_ENST00000262544|human|control|control (ssRNA)
# RNA: GGGAGUUCUACAGUCCGACGAUCUUCACAGCUUAGCUCAUGAACCUGCACCAUCCUUCCAAAUGUGAUCAGACCCACCAGAGCAUCUGGAGGAAGAAGACUCAGGGACAUCUGCAGGGACUCUUUGAGUGCUUGAAGGUCAUCCAACAGAGGAUUGAGCAUCA
# B18: chrX:7701523:7701524:-_ENSMUSG00000031166_ENSMUST00000033506|mus_mus|FALSE|FALSE (ssRNA)
# RNA: GGGAGUUCUACAGUCCGACGAUCCAGGCAAGUGUGGGGUCCACCCAAACAGUAGCUGCCAAUGUUGGGGAGUUUGACAACCUAACCUGGUGAAAGCCCCGUGGUUGAACUUAACAUUCUGCACCUAAUUUCCCUACUGCUGUCCAACAGAGGAUUGAGCAUCA
# B19: chr2:69570450:69570451:+_ENSMUSG00000042133_ENSMUST00000090858|mus_hu|FALSE|FALSE (ssRNA)
# RNA: GGGAGUUCUACAGUCCGACGAUCACAAAGACAACGAAAGUUCUCGCAUGUUUUGGGGCACACAUCAGAAAAUAAUUCAAAGACAACUCUUCCAGCAGGUUGAUUGUUAAUGGCAAUGUCAAAAAAACAUCGAGGACGUUGAACCAACAGAGGAUUGAGCAUCA
# B20: chr11:75578338:75578339:+_ENSMUSG00000020849_ENSMUST00000067664|perfect_dup|FALSE|FALSE (ssRNA)
# RNA: B16 RNA with G82U, G83A
# B21: chr7:135839593:135839594:+_ENSMUSG00000042105_ENSMUST00000151237|mus_hu|FALSE|FALSE (ssRNA)
# RNA: GGGAGUUCUACAGUCCGACGAUCAGAAUCAGUCACUUCAACAGAGUAAAGCUCUAAAGACACCAGACGAACCAAUACUUGUUGGAAUAUGCCAUACAACUUUCUUACUGUGGGGAUUACAGGGGCAGCCCUGGUUCUGUGUGGCAACAGAGGAUUGAGCAUCA
# B22: 36153137_36166621_529_CDS_ENSG00000145604_ENST00000274255|human|control|control (ssRNA)
# RNA: GGGAGUUCUACAGUCCGACGAUCCGCUAGGCGAUACCACCUCUUACAAACACCAGAGACCUUUAGCAGCUCAGGGAGGCACAGACAGGAAAAGAUUCCCAAGAGCAGCUCAUCCGGAAGGGAGUCCCAUGAAACACCUGGAAACAACAGAGGAUUGAGCAUCA
# Biological target: T1, UNK ZnF1-3
# Experiment: nsRBNS (natural sequence RNA bind-n-seq); RBNS binding buffer (assumed for nsRBNS): 25 mM Tris pH 7.5, 150 mM KCl, 3 mM MgCl2, 0.01% Triton X-100, 500 ug/ml BSA, 20 U/ml SUPERase-In, 4 C; UNK is unkempt and MSI1 is Musashi-1; names of the RNAs are library labels; protein concentration not given here; high values mean tight binding
row,Binder,binding signal [enrichment R]
1,B1,1.03
2,B2,1.56
3,B3,0.722
4,B4,0.646
5,B5,4.38
6,B6,2.24
7,B7,1.52
8,B8,0.754
9,B9,1.32
10,B10,1
11,B11,3.99
12,B12,4.13
13,B13,1.22
14,B14,3.29
15,B15,3.58
16,B16,5.06
17,B17,1.32
18,B18,1.26
19,B19,1.49
20,B20,4.7
21,B21,1.69
22,B22,1.46
